# Assay results from the supplement of paper PMC10849652.
# Targets with a hit are over-represented here; the source holds about 7,900 in all. About 0.6% of all pairs of compound and target were hits. A number with no mark means an inactive call.
# Assays:
# Assay in all cases: log2 fold change, soluble protein after heating vs DMSO (PISA); higher = thermal stabilisation; K562 cells, 10 uM, 30 min; active = over 0.2 and 3.5 SD of the protein, either way, in both replicates (recomputed)
# [1] = compound: CC[C@@H]1C(=O)N(C)c2cnc(Nc3ccc(C(=O)NC4CCN(C)CC4)cc3OC)nc2N1C1CCCC1
# In short: (§1)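 K562 cells at 2×10^6 cells/mL were given 10 μM compound for 30 min. Aliquots then went through 3 min of heating across 48°C-58°C, were pooled, and were extracted in PBS with 0.5% NP-40 at 4°C, and the supernatant after 21,000xg for 90 min was quantified by TMTpro 16plex LC-MS/MS with channel sums equalised. Thermal stability relative to control samples, from duplicates, is given as log2 fold change.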
# [2] = compound: CC[C@@H]1C(=O)N(C)c2cnc(Nc3ccc(C(=O)N[C@H]4CC[C@H](N5CCN(CC6CC6)CC5)CC4)cc3OC)nc2N1C(C)C [volasertib]
# In short: as §1
# [3] = compound: CC[C@H](C)N1C=C(C2=C(C=C(C=C21)C3=CN=C(C=C3)N4CCNCC4)C(=O)NCC5=C(C=C(NC5=O)C)C)C
# In short: as §1
# [4] = compound: CC[C@H](C)[C@@H](C(=O)N[C@@H]([C@@H](C)O)C(=O)N[C@@H](CC(C)C)C(=O)[C@]1(CO1)C)NC(=O)[C@H]([C@@H](C)CC)N(C)C(=O)C [epoxomicin]
# In short: as §1
# [5] = compound: CCn1c(C(=O)N(C2CC2)C2CC2)cc2c3c(ncn3C)c(Nc3cc(C)n(C)n3)nc21
# In short: as §1
# [6] = compound: CCn1cc(-c2ccnc3[nH]c(-c4cccc(CN(C)C)c4)cc23)c(-c2ccc(NC(=O)N(C)C)cc2)n1
# In short: as §1
# [7] = compound: CN(C)CC(=O)Nc1ccc2[nH]c(=O)c3ccccc3c2c1
# In short: as §1
# [8] = compound: CN(CCOC1=CC=C(C=C1)C[C@H]2C(=O)NC(=O)S2)C3=CC=CC=N3 (racemic) [rosiglitazone]
# In short: as §1
# [9] = compound: CN1C2=C(C3=C1C(=O)N(N=C3)CC4=CC(=CC=C4)N)SC(=C2)S(=O)C
# In short: as §1
# [10] = compound: CN1CCC(CNc2ccc3ncc(-c4cccc(OC(F)(F)F)c4)n3n2)CC1
# In short: as §1
# Chain of UniProt Q9BXW9 (Q9BXW9 whole entry, looked up): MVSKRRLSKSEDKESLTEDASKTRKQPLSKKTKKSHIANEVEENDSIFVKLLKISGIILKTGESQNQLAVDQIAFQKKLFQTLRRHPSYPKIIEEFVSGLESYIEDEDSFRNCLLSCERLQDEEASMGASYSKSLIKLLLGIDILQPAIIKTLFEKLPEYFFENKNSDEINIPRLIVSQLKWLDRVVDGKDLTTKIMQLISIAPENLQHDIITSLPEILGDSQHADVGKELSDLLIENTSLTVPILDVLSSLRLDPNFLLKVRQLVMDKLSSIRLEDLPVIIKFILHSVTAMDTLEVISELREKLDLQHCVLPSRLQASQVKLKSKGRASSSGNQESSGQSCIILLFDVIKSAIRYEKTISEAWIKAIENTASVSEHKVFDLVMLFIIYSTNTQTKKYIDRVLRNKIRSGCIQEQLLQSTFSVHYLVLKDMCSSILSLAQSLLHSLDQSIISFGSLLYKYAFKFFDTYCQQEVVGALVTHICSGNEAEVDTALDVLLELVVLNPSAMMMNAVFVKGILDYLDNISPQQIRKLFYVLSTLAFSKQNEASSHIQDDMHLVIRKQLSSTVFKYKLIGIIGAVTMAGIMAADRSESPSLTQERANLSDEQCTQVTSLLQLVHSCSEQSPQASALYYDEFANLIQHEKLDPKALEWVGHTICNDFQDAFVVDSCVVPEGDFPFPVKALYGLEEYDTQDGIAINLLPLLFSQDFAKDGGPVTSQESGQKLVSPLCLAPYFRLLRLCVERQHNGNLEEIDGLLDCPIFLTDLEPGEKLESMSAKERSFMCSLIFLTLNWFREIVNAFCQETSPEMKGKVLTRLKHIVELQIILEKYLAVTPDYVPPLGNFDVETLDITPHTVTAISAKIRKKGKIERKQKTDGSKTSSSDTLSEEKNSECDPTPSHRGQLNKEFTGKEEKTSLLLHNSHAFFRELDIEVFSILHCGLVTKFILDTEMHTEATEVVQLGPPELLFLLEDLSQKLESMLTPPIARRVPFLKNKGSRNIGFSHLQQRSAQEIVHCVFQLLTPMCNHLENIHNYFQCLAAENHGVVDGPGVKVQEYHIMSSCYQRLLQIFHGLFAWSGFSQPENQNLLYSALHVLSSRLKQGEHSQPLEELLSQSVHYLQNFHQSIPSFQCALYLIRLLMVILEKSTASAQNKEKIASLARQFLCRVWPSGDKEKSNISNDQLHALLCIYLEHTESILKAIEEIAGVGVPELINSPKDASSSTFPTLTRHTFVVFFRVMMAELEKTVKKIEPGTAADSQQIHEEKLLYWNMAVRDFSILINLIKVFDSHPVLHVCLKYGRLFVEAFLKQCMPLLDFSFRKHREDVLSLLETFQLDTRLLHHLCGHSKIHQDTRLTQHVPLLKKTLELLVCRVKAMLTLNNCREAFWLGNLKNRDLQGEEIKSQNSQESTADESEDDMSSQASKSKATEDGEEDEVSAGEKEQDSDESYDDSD
# Chain of UniProt Q96LB3 (Q96LB3 whole entry, looked up): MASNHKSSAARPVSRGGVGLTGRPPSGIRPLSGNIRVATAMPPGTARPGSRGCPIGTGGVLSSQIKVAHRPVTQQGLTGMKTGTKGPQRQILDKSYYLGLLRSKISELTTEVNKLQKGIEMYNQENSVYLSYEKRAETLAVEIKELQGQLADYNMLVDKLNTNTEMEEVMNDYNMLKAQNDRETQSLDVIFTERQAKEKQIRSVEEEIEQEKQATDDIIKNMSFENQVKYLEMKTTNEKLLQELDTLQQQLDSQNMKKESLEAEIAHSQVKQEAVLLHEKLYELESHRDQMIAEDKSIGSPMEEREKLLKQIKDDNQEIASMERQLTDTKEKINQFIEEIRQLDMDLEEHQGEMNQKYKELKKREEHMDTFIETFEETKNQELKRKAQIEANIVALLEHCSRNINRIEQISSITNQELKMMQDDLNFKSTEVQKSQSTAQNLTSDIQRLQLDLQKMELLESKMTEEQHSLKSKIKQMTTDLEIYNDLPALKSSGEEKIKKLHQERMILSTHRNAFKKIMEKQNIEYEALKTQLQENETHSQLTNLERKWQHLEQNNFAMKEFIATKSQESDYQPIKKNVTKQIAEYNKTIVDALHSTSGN
# Chain of UniProt P48507 (P48507 whole entry, looked up): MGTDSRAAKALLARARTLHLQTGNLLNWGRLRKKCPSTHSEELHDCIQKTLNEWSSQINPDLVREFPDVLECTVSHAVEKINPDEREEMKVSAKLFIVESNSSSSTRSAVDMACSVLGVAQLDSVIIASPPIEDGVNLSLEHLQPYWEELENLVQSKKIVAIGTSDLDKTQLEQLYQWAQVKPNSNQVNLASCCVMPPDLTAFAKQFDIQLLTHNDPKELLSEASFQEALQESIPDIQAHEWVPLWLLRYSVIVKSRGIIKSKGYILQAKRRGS
# Chain of UniProt P31150 (P31150 whole entry, looked up): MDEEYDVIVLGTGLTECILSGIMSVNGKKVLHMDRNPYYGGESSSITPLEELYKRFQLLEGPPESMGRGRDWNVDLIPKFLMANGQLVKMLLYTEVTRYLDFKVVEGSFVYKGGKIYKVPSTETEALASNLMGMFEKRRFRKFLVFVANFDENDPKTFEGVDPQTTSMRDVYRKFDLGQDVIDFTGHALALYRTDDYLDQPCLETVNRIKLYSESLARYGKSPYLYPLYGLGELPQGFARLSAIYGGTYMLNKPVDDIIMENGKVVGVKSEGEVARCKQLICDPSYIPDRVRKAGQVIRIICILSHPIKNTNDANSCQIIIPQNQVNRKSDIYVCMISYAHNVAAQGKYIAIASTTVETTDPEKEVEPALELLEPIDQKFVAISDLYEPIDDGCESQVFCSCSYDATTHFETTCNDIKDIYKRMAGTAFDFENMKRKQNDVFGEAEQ
# Chain of UniProt O14976 (O14976 whole entry, looked up): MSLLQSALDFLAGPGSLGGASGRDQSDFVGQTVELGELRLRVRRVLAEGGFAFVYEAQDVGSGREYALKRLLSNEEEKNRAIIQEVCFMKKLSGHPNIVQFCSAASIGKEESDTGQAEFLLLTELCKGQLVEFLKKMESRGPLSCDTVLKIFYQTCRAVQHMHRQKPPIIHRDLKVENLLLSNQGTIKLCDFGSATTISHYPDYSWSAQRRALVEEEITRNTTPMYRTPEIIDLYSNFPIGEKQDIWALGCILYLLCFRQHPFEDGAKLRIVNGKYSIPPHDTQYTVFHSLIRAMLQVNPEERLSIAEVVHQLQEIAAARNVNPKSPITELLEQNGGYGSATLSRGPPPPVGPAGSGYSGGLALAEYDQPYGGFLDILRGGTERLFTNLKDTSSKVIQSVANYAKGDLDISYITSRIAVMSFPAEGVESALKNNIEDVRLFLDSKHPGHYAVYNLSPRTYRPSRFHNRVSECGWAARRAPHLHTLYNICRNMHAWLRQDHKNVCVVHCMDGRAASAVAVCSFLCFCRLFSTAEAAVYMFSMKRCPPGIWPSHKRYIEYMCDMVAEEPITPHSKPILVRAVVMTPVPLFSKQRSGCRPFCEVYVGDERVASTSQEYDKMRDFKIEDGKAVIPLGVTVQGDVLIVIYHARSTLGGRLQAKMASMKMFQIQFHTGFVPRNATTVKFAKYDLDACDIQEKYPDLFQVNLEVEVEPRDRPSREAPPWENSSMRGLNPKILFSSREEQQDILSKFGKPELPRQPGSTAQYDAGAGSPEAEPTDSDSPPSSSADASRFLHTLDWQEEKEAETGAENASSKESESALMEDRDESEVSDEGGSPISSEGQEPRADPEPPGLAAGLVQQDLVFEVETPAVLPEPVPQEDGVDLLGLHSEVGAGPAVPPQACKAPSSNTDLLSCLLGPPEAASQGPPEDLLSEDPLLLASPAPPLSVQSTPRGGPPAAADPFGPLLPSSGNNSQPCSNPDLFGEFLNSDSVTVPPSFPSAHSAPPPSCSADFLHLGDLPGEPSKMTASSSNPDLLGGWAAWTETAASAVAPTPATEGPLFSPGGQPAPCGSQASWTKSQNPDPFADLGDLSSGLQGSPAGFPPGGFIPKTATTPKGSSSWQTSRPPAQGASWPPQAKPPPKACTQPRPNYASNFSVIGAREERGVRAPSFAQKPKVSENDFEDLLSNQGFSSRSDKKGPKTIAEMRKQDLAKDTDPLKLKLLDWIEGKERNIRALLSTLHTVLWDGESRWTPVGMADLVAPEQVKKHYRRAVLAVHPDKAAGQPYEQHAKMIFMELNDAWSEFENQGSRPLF
# Chain of UniProt Q03013 (Q03013 whole entry, looked up): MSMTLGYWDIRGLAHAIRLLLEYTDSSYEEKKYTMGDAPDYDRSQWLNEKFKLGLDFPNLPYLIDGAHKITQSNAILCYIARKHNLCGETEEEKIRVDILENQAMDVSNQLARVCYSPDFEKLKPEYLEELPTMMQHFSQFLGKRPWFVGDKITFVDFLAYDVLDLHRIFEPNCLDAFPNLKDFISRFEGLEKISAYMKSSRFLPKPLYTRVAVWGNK
# Chain of UniProt P49840 (P49840 whole entry, looked up): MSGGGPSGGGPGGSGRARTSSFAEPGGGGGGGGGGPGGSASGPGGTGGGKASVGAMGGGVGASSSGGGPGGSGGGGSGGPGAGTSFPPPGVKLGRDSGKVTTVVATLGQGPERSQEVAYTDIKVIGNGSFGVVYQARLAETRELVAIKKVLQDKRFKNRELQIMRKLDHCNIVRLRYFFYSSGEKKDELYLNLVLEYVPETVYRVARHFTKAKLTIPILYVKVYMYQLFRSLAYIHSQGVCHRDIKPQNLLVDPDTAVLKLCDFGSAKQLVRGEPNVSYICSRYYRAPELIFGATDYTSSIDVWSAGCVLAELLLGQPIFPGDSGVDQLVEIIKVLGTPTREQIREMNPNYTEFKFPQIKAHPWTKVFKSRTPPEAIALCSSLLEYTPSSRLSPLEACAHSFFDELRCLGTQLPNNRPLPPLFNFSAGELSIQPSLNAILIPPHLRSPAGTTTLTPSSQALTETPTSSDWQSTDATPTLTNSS
# Chain of UniProt Q7Z4H3 (Q7Z4H3 whole entry, looked up): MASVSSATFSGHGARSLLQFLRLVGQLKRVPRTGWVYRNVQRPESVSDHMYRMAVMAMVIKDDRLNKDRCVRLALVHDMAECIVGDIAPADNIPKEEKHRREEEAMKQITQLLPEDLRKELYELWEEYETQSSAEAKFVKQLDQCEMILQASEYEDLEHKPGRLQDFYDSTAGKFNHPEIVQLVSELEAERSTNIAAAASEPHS
Target,log2 fold change [1],log2 fold change [2],log2 fold change [3],log2 fold change [4],log2 fold change [5],log2 fold change [6],log2 fold change [7],log2 fold change [8],log2 fold change [9],log2 fold change [10]
HDAC1 (UniProt Q13547),-0.025,-0.216,0.037,-0.006,-0.015,0.019,0.011,-0.027,0.001,-0.043
HIC2 (UniProt Q96JB3),0.028,-0.19,0.032,-0.134,0.126,0.128,-0.035,-0.185,0.164,-0.006
GSK3A (UniProt P49840),-0.067,0.002,0.002,0,0.025,-0.101,-0.008,0.017,-0.066,0.033
IFRD2 isoform 2 (UniProt Q12894),0.084,0.045,-0.261,-0.02,0,0.029,-0.319,0.225,-0.023,0.196
FARS2 (UniProt O95363),0.01,-0.172,0.109,-0.034,0.036,-0.052,-0.036,0.086,-0.002,-0.319 (active)
HIST2H3A (UniProt Q71DI3),-0.206,0.111,-0.023,-0.003,-0.185,0.315,-0.124,0.011,0.56,0.09
FOXK1 (UniProt P85037),0.429,-0.017,0.035,0.027,-0.094,0.041,-0.001,-0.077,-0.289,0.456
IFT74 (UniProt Q96LB3),0.125,0.01,-0.319,-0.061,-0.057,0,-0.051,0.031,0.025,-0.05
GNB2 (UniProt P62879),0.122,0.103,0.003,0.046,-0.01,-0.023,-0.042,-0.01,-0.079,0.3 (active)
GCLM (UniProt P48507),-0.183,-0.41 (active),0.058,0.03,-0.049,-0.046,0.042,0.082,0.03,-0.112
FUBP3 (UniProt Q96I24),0.061,-0.251 (active),0.045,0.021,0.025,0.064,-0.028,0.016,0.02,0.059
HADHA (UniProt P40939),0.03,0.469,0.107,0.055,0.231,-0.233,0.023,-0.019,-0.053,-0.334
FDXR isoform 7 (UniProt P22570),0.052,0.003,0.025,0.059,0.01,-0.144,0.012,0.035,-0.097,-0.387 (active)
HDDC2 (UniProt Q7Z4H3),0.008,0.08,0.014,-0.006,0.034,-0.063,0.025,0.035,-0.102,-0.066
GALK1 isoform 2 (UniProt P51570),-0.03,-0.009,0.053,0.131,0.026,-0.064,0.106,0.024,-0.049,-0.03
HOOK3 (UniProt Q86VS8),-0.151,-0.395 (active),0.034,0.004,0.006,-0.017,0.005,0.09,0.031,-0.358 (active)
FANCD2 isoform 1 (UniProt Q9BXW9),-0.229,-0.251,0.118,-0.307,-0.04,-0.055,0.026,0.062,-0.009,-0.233
GSTM4 (UniProt Q03013),0.202,0.095,0.039,-0.009,0.036,-0.063,0.025,-0.24,-0.054,-0.182
FNTA (UniProt P49354),0.123,0.362 (active),0.006,0.019,0.032,-0.074,0.012,0.036,-0.03,0.015
GCC2 (UniProt Q8IWJ2),0.094,-0.116,0.053,-0.005,0.038,0.013,0.026,-0.01,0.196,0.031
GAK (UniProt O14976),0.673,1.35,-0.401,-0.046,0.096,0.11,0.382,–,-0.038,0.95
HBZ (UniProt P02008),0.03,-0.065,-0.026,0.288 (active),0.061,-0.021,0.019,-0.005,-0.012,0.016
IFT80 isoform 3 (UniProt Q9P2H3),0.039,-0.232 (active),0.072,0.053,0.008,-0.09,0.095,0.028,-0.084,-0.157
HIKESHI (UniProt Q53FT3),-0.116,-0.178,0.022,-0.013,-0.015,0.001,0.008,0.035,-0.018,0.077
GPKOW (UniProt Q92917),-0.056,-0.217,0.101,-0.021,-0.063,-0.049,0.039,0.045,0.022,-0.248
GGA2 (UniProt Q9UJY4),0.022,0.059,0.038,-0.033,0.005,–,-0.021,0.083,-0.02,–
IFITM3 (UniProt Q01628),-0.004,0.033,0.023,-0.007,-0.124,–,0.175,-0.096,-0.015,–
GCDH (UniProt Q92947),-0.029,0.039,-0.003,0.024,-0.021,-0.051,0.008,0.013,-0.048,0.072
GDI1 (UniProt P31150),0.018,0.113,0.025,0.022,-0.031,-0.068,-0.015,0.027,-0.082,0.008
GPS2 (UniProt Q13227),0.151,-0.072,0.082,0.016,-0.011,–,0.068,0.027,–,–
